About 14,000 (4.5%) of roughly 310,000 compounds showed an effect of 50% or more. Effects have a minus sign here. Many of the other results were omitted from the sample, so strong results are more common in it than they were.
What follows are molecules tested against human ether-à-go-go-related gene (hERG) potassium channel (human, UniProt Q12809) (assay: primary screen, population patch clamp on CHO cells stably expressing hERG; higher = less effect of the substance).
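Note: peak tail current of the secondary pulse compared with the same well before compound.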

Sequence of human ether-à-go-go-related gene (hERG) potassium channel (Q12809 whole entry, looked up): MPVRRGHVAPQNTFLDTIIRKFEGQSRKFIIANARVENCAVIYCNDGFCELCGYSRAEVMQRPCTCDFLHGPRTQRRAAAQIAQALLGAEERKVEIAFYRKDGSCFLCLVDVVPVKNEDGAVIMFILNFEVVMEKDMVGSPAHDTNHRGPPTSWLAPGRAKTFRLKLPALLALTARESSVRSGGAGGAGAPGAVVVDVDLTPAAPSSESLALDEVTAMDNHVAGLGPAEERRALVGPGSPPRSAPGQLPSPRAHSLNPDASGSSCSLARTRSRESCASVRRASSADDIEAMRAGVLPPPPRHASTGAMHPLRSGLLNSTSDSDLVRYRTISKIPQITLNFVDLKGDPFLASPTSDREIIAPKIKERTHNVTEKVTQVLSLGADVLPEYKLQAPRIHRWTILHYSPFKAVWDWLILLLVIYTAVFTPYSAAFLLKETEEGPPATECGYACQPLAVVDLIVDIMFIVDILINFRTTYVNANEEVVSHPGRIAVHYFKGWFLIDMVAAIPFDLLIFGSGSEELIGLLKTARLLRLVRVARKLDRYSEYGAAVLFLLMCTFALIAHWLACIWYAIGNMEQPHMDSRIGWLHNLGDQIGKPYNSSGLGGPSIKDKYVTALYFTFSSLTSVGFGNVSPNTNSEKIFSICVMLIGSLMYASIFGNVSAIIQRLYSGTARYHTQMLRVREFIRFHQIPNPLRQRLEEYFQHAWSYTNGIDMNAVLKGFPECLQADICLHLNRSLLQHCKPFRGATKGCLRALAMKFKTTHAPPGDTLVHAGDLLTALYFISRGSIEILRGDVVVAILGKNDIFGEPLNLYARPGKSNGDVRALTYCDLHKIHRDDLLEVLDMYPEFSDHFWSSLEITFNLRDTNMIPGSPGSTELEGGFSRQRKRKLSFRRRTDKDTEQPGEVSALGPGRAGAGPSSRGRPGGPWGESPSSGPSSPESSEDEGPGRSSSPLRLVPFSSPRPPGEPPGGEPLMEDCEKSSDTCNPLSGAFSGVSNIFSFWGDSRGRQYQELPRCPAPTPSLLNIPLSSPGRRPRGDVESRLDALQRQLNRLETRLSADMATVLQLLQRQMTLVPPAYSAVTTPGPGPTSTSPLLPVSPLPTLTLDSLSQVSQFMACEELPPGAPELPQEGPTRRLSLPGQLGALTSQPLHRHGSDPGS

Q: How did the “hERG current change (%, negative = inhibition) at 10uM” value turn out when `COc1ccc(C(=O)C(CCCCC(CN(C)C)C(=O)c2ccc(OC)cc2)CN(C)C)cc1.Cl` (stereo not drawn) was run?
A: Its value is -2.07%.

Q: With `COc1ccc(C(=O)c2ccc(N3CCOCC3)c([N+](=O)[O-])c2)cc1` as the molecule, how does the “hERG current change (%, negative = inhibition) at 10uM” value read?
A: The value was -43.7%.

Q: How did the “hERG current change (%, negative = inhibition) at 10uM” value turn out when `CC1CCN(CCCCOc2ccc(Cl)cc2)CC1.O=C(O)C(=O)O` was run?
A: Its value is -71.7%.

Q: Which “hERG current change (%, negative = inhibition) at 10uM” value does the source give for `O=[N+]([O-])c1ccc(C(=Nc2cccc3ccccc23)N2CCOCC2)cc1` here?
A: The value was -63.5%.

Q: `Cc1nc(Nc2ccc(Cl)cc2)c2oc3ccccc3c2n1` was tested. Which “hERG current change (%, negative = inhibition) at 10uM” value did it give?
A: The value was 3.95%.

Q: How did the “hERG current change (%, negative = inhibition) at 10uM” value turn out when `O=c1[nH]c(=S)n(CCC2=CCCCC2)c(O)c1C=NCc1cccnc1` was run?
A: The value was -0.946%.

Q: For `COC(=O)c1cc(NC(=O)c2cccnc2)ccc1N1CCOCC1`, which “hERG current change (%, negative = inhibition) at 10uM” value is on record?
A: The value was 13.9%.

Q: With `Br.CC(C)CCC1CC(CSC(=N)N)OC1=O` (stereo not drawn) as the molecule, how does the “hERG current change (%, negative = inhibition) at 10uM” value read?
A: Its value is -14%.

Q: Which “hERG current change (%, negative = inhibition) at 10uM” value does the source give for `CCC(CO)NS(=O)(=O)c1cc(-c2nn(C)c(=O)c3ccccc23)ccc1C` (stereo not drawn) here?
A: Its value is -3.69%.

Q: Which “hERG current change (%, negative = inhibition) at 10uM” value does the source give for `CCOc1cc(C)nc(N2CCN(C3CCCCC3)CC2)n1` here?
A: The value was -67.5%.

Q: How did the “hERG current change (%, negative = inhibition) at 10uM” value turn out when `COc1ccc(Cn2nnnc2CN2CCN(c3ccc(OC)cc3)CC2)cc1` was run?
A: Its value is -3.66%.

Q: Which “hERG current change (%, negative = inhibition) at 10uM” value does the source give for `CC(=O)Nc1ccc(NC(=O)c2cc(-n3cnnc3)ccc2Cl)cc1` here?
A: Its value is 15.7%.

Q: How did the “hERG current change (%, negative = inhibition) at 10uM” value turn out when `CCOc1ccccc1N(CC(=O)NCCOC)C(=O)CCC(=O)Nc1ccccn1` was run?
A: Its value is 19.6%.

Q: How did the “hERG current change (%, negative = inhibition) at 10uM” value turn out when `Cc1ccccc1C(=O)Nc1ccc(C(=O)N/N=C/c2ccc(O)c(Br)c2)cc1` was run?
A: Its value is -2.99%.

Q: How did the “hERG current change (%, negative = inhibition) at 10uM” value turn out when `COc1ccc(S(=O)(=O)N2CC(O)CC2C(=O)Nc2cccnc2)cc1` (stereo not drawn) was run?
A: Its value is 11.1%.

Q: How did the “hERG current change (%, negative = inhibition) at 10uM” value turn out when `Cc1c(Cl)c([N+](=O)[O-])nn1CC(=O)N1CCN(C23CC4CC(CC(C4)C2)C3)CC1` was run?
A: Its value is 19.9%.

Q: For `Cn1c(N)c(C(=O)COC(=O)CCCc2nc3ccccc3s2)c(=O)n(C)c1=O`, which “hERG current change (%, negative = inhibition) at 10uM” value is on record?
A: Its value is 9.03%.

Q: For `Cn1c(SC2CCCCC2=O)nnc1-c1ccccc1F` (stereo not drawn), which “hERG current change (%, negative = inhibition) at 10uM” value is on record?
A: The value was 9.45%.

Q: Which “hERG current change (%, negative = inhibition) at 10uM” value does the source give for `COc1ccc(CCN2C(=O)CC(N3CCN(S(=O)(=O)c4ccccc4)CC3)C2=O)cc1` (stereo not drawn) here?
A: The value was -18.7%.

Q: Which “hERG current change (%, negative = inhibition) at 10uM” value does the source give for `O=C(/C=C/c1ccc(Cl)cc1Cl)N1CCN(c2ccccc2[N+](=O)[O-])CC1` here?
A: The value was -72.7%.

Q: With `O=C(Nc1ccc(C(=O)N2CCCC2)cc1)c1ccc(F)cc1Cl` as the molecule, how does the “hERG current change (%, negative = inhibition) at 10uM” value read?
A: Its value is 0.232%.

Q: `CCOc1ccc(CCNC(=O)COC(=O)c2ccc(S(=O)(=O)N3CCCC3)cc2)cc1OCC` was tested. Which “hERG current change (%, negative = inhibition) at 10uM” value did it give?
A: Its value is 25.7%.

Q: Which “hERG current change (%, negative = inhibition) at 10uM” value does the source give for `Cc1cccc(COc2coc(CN3CCN(C(=O)c4ccco4)CC3)cc2=O)c1` here?
A: Its value is -50.7%.

Q: For `Cl.OC(COc1ccccc1)CN1CCN(Cc2ccc3c(c2)OCO3)CC1` (stereo not drawn), which “hERG current change (%, negative = inhibition) at 10uM” value is on record?
A: Its value is -60.5%.

Q: Which “hERG current change (%, negative = inhibition) at 10uM” value does the source give for `O=C(CN1CCCC1)N1CCCc2ccccc21.O=C(O)C(=O)O` here?
A: The value was 13.8%.

Q: For `CCCOc1ccc(C2=CSC3=NCCN23)cc1.Cl`, which “hERG current change (%, negative = inhibition) at 10uM” value is on record?
A: The value was -28.3%.

Q: How did the “hERG current change (%, negative = inhibition) at 10uM” value turn out when `COc1ccccc1N1C(=O)CC(N2CCN(c3ccc(F)cc3)CC2)C1=O` (stereo not drawn) was run?
A: The value was -1.99%.

Q: With `C#CCOc1nc(Nc2cccc([N+](=O)[O-])c2)nc(OCC#C)n1` as the molecule, how does the “hERG current change (%, negative = inhibition) at 10uM” value read?
A: The value was -10.1%.

Q: For `CCN(CC)S(=O)(=O)c1ccc(N2CCN(CCO)CC2)nc1`, which “hERG current change (%, negative = inhibition) at 10uM” value is on record?
A: The value was -3.97%.

Q: `CN(C)CCCNC(=O)/C(=C\c1ccc(-c2cccc([N+](=O)[O-])c2)o1)NC(=O)c1ccccc1` was tested. Which “hERG current change (%, negative = inhibition) at 10uM” value did it give?
A: The value was -81.2%.

Q: Which “hERG current change (%, negative = inhibition) at 10uM” value does the source give for `Cn1c(=O)c2c(ncn2CC(=O)OCC(=O)Nc2sccc2C(N)=O)n(C)c1=O` here?
A: The value was -10.1%.

Q: Which “hERG current change (%, negative = inhibition) at 10uM” value does the source give for `N#Cc1ccc(CSc2nnc(-c3ccccc3)n2Cc2ccco2)cc1` here?
A: Its value is -26.8%.

Q: Which “hERG current change (%, negative = inhibition) at 10uM” value does the source give for `Cc1ccccc1NCc1ccccc1O.Cl` here?
A: The value was -0.966%.

Q: For `CCC/C(=N\NC(=O)CNC(=O)c1ccc(Cl)cc1)c1ccccc1`, which “hERG current change (%, negative = inhibition) at 10uM” value is on record?
A: The value was -1.56%.

Q: Which “hERG current change (%, negative = inhibition) at 10uM” value does the source give for `CC(=O)OCC(=O)NCCCOc1cccc(CN2CCCCC2)c1.Cl` here?
A: The value was -2.29%.

Q: Which “hERG current change (%, negative = inhibition) at 10uM” value does the source give for `COc1ccc(-c2nnc(SCC(=O)NCC3CCCO3)n2C)cc1` (stereo not drawn) here?
A: The value was 9.8%.

Q: `O=C(O)C1CCCCC1C(=O)Nc1nc(-c2ccc(Cl)s2)cs1` (stereo not drawn) was tested. Which “hERG current change (%, negative = inhibition) at 10uM” value did it give?
A: Its value is 13.7%.

Q: Which “hERG current change (%, negative = inhibition) at 10uM” value does the source give for `Cl.OC(CNC1CCCC1)COc1ccc(Cl)cc1` (stereo not drawn) here?
A: Its value is -9.8%.

Q: For `COc1ccc(CSc2n[nH]c(C)n2)cc1[N+](=O)[O-]`, which “hERG current change (%, negative = inhibition) at 10uM” value is on record?
A: Its value is 26.2%.

Q: How did the “hERG current change (%, negative = inhibition) at 10uM” value turn out when `CCc1nc2ccc(C(=O)NCCCN3CCN(c4ccc(F)cc4)CC3)cc2nc1CC` was run?
A: Its value is -66.4%.

Q: Which “hERG current change (%, negative = inhibition) at 10uM” value does the source give for `O=C(CN1C(=O)COc2ccccc21)NCCN1CCCC1` here?
A: Its value is 13.6%.

Q: Which “hERG current change (%, negative = inhibition) at 10uM” value does the source give for `Cc1nn(C)c(C(=O)N/N=C/c2ccccn2)c1[N+](=O)[O-]` here?
A: Its value is 21.3%.

Source: PMC4336329 (PLoS ONE, 2015)
